Consider 40 compounds from PubChem BioAssay (Tox21).

Results filed as inconclusive are left out. A call without a number means that no potency is given here. Activity calls are given as the source filed them. Calls come from the whole dose curve; as a rule, active = well fitted inhibition curve with a large enough effect in the repeat runs; inconclusive = weak or mixed curves; inactive = flat fitted curve, though single readings scatter.
Potency is the fitted concentration of half-maximal effect.

The experiment deals with Voltage-gated inwardly rectifying potassium channel KCNH2 (Homo sapiens) (UniProt Q12809). Kind of experiment: Human Ether-a-go-go-Related Gene (hERG) channel small molecule antagonists: fluorescence cell-based qHTS assay (AID 1671200). Note: nearly all actives have a fitted effect of over 50% in size. The following applies: hERG-U2OS cells, FluxOR thallium flux fluorescence; series mostly up to 76.8 µM. The source says: National Center for Advancing Translational Sciences [NCATS]
Chain of Voltage-gated inwardly rectifying potassium channel KCNH2 (Homo sapiens) (Q12809 whole entry, looked up): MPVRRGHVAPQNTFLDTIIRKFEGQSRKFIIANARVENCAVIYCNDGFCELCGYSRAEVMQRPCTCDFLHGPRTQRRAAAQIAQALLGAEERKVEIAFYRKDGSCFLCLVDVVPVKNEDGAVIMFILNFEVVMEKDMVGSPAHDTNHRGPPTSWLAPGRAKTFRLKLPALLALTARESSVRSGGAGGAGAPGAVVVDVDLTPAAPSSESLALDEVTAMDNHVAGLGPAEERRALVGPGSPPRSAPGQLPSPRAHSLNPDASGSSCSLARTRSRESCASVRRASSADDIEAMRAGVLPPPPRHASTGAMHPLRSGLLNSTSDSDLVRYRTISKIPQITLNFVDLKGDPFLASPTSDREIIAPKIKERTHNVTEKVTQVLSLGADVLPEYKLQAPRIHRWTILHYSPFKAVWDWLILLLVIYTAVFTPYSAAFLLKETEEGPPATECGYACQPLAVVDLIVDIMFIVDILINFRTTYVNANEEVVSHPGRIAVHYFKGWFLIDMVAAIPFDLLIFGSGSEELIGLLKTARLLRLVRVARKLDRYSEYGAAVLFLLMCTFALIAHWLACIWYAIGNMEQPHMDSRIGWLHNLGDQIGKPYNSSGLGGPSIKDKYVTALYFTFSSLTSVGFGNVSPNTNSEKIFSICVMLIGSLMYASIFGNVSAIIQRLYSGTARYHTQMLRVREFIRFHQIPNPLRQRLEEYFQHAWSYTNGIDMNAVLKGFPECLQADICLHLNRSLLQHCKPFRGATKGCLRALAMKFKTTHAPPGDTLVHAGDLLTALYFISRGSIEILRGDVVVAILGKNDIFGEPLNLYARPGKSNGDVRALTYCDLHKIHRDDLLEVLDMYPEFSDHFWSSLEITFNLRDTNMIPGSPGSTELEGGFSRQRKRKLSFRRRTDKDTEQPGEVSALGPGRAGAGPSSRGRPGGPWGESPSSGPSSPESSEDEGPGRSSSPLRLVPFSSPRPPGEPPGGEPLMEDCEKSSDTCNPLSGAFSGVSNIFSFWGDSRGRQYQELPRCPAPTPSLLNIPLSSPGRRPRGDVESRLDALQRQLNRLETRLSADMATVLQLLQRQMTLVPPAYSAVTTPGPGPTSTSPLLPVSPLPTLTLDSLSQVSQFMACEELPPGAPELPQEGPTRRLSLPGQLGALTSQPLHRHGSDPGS
U.S. Environmental Protection Agency [EPA]
National Institutes of Environmental Health Sciences [NIEHS]
National Toxicology Program [NTP]
U.S. Food and Drug Administration [FDA]
Mutations in the hERG channel cause Long QT (LQT) syndrome. LQT syndrome is a cardiac disorder which can cause ventricle arrhythmia and sudden death. Additionally, compounds which block the hERG channel can cause acquired LQT syndrome. Several FDA approved drugs have been removed from the market due to their hERG blocking activity. A cell-based hERG channel inhibition assay can be used to screen chemical compounds that inhibit hERG channel. This assay measures hERG channel activity using thallium ions as surrogate ions to measure potassium into the cells.
Tox21 Assay Protocol Summary:
hERG-U2OS cells were resuspended in culture medium and dispensed into 1536-well, black wall/clear-bottom plates at 1000cells/well/3uL using a Multidrop Combi dispenser (Thermo Fisher, Waltham, MA). After plates were incubated at 37 C overnight, 3 uL of Loading Buffer provided by FluxOR II Potassium Ion Channel Assay kit (Thermo, Carlsbad, CA) was added to each well. The assay plates were then incubated at room temperature in the dark for 1h. […] After the assay plates were incubated at room temperature for 10 min, 1 uL of Stimulus Buffer provided by FluxOR II Potassium Ion Channel Assay kit was added into each well and fluorescence intensity (480nm excitation/540nm emission) was continuously measured for 2 min at 1 second intervals using a Functional Drug Screening System (FDSS) 7000EX kinetic plate reader (Hamamatsu, Japan).
On the technique in general: Block of hERG is tested as a sign of cardiac risk.
For the compound `CCOC(=O)c1ccccc1C(=C1C=C(Br)C(=O)C(Br)=C1)c1cc(Br)c(O)c(Br)c1`, the Potency result was “inactive”. In the case of `CCCCN1CCCC1C(=O)Nc1c(C)cc(C)cc1C` (stereo not given), the Potency result was “inactive”. On to `COC(=O)c1nc(Cl)c(Cl)nc1N`, for which the Potency result is “inactive”.

In the case of `CS(=O)(=O)c1ccc(-c2cn3ccccc3n2)cc1`, the Potency result is “inactive”.

As to `CC(=O)Oc1ccc([N+](=O)[O-])cc1CCl`, the Potency result is “inactive”. Regarding `C/C=C(/C(=C/C)c1ccc(O)cc1)c1ccc(O)cc1`, the Potency entry is “inactive”. For the compound `CN1CC(=O)N2[C@H](c3ccc4c(c3)OCO4)c3[nH]c4ccccc4c3C[C@@H]2C1=O`, the Potency entry is “inactive”. Regarding `CC(=O)N/N=C/c1ccc([N+](=O)[O-])o1`, the Potency entry was “inactive”. In the case of `CC(=O)OCC[N+](C)(C)C`, the Potency entry is “inactive”. To `CCC1NC(=O)c2cc(S(N)(=O)=O)c(Cl)cc2N1` (stereo not given) belongs “inactive”; to `O=C(O)CCC(=O)C(=O)O`, “inactive”. The same measure for `Nc1nc2ccc([N+](=O)[O-])cc2s1`: “inactive”; for `Cc1cscn1`: “inactive”. `Cc1ccc(C(C)(C)O)cc1`: the Potency entry was “inactive”.

With `NNC(=O)CP(=O)(c1ccccc1)c1ccccc1`, the Potency result was “inactive”. To `CCCCCCCC/C=C\CCCCCCCCO` belongs “inactive”; to `CCC(=O)C1CC(C(C)C)CC=C1C` (stereo not given), “inactive”. Take `CCOC(C)=O`: the Potency result is “inactive”.

As for `CCn1cc(C(=O)O)c(=O)c2cc(F)c(N3CCNCC3)cc21`, the Potency entry is “inactive”. As for `O=C1Cc2ccccc2N1c1c(Cl)cccc1Cl`, the Potency was 19.5 µM (active).

With `Brc1cc(Br)c(Oc2cc(Br)c(Br)cc2Br)cc1Br`, the Potency entry was “inactive”. With `Cc1cccc(N(C)C(=S)Oc2ccc3c(c2)CCC3)c1`, the Potency result was “inactive”. Take `Cc1ccco1`: the Potency result is “inactive”. For `C[C@@H]1CN(CCCn2c3ccccc3c3ccccc32)C[C@H](C)N1`, the Potency was 6.01 µM (active). In the case of `COc1ccccc1Oc1c(NS(=O)(=O)c2ccc(C(C)(C)C)cc2)nc(-c2ncccn2)nc1OCCO`, the Potency result is “inactive”. As for `O=C(/C=C/c1ccccc1)OCCc1ccccc1`, the Potency was 49 µM (active). Consider `O=C1c2ccccc2C(=O)c2c(O)c(O)cc(O)c21`, for which the Potency entry is “inactive”. As for `c1cc(N(CC2CO2)CC2CO2)ccc1Cc1ccc(N(CC2CO2)CC2CO2)cc1` (stereo not given), the Potency result is “inactive”. As to `CN1CCCN=C1COC(=O)C(O)(c1ccccc1)C1CCCCC1` (stereo not given), the Potency is 4.77 µM (active). As for `C=C(C)C(=O)OCCCCCCCCCCCCC`, the Potency entry was “inactive”.

Turning to `CCCCCCC(C)(C)C(=O)O`, the Potency result is “inactive”. The same measure for `COc1ccccc1N1CCN(CC(O)COc2cccc3ccccc23)CC1` (stereo not given): 1.9 µM (active); for `O=C(CCc1ccc(O)cc1)c1c(O)cc(O)cc1O`: “inactive”. Consider `CC1(CN2CCC(n3c(=O)[nH]c4ccccc43)CC2)OCc2ccccc2-n2cccc21` (stereo not given), for which the Potency is 8.49 µM (active). With `CC1CC(OC(=O)C(O)c2ccccc2)CC(C)(C)N1C` (stereo not given), the Potency result is “inactive”. Consider `Oc1cccc(O)c1O`, for which the Potency result was “inactive”. Turning to `CCOC(=O)OC(C)OC(=O)[C@@H]1N2C(=O)[C@@H](NC(=O)[C@H](N)c3ccccc3)[C@H]2SC1(C)C` (stereo not given in full), the Potency result is “inactive”. To `CCOc1ccccc1O[C@H](c1ccccc1)[C@H]1CNCCO1` belongs “inactive”.

For `CCC1(CO)COCOC1`, the Potency entry is “inactive”.

Consider `O=C(O)c1ccc(OCCCOc2ccc(C(=O)O)cc2)cc1`, for which the Potency entry is “inactive”.
